# Most compounds without a hit are left out; they make up all but 7.3% or so of the library.
# FLuc counter: inhibits or activates purified firefly luciferase, miR-21 counter-screen; P08659; purified FLuc, Km substrates, luminescence inhibition; Potency, µM (highest dose often 57.5 µM), inactives show at the top dose activity change, negative = inhibition, usual class: inhibitors; 6.9% of 360,000 active;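 note: plate controls were vehicle for no effect and reference inhibitor for full effect; nearly all actives have a fitted effect of over 55% in size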
# Target sequence (P08659 whole entry, looked up): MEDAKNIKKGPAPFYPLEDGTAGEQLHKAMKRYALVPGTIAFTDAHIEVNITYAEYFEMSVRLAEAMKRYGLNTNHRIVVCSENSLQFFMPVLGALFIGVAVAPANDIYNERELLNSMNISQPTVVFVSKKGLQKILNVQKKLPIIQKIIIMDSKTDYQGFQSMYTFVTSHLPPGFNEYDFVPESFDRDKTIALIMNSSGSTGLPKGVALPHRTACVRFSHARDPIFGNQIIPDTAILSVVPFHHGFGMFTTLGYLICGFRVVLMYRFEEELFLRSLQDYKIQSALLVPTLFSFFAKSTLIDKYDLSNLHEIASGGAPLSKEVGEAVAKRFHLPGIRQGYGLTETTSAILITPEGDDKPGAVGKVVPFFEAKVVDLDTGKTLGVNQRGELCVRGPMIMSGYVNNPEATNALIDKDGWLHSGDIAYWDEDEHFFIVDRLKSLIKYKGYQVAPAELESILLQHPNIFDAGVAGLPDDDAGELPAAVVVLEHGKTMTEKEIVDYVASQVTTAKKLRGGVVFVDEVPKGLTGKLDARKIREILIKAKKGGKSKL
#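 Biochemical qHTS of compounds, final roughly 60 µM downward over six points, against 10 nM purified firefly luciferase using Km concentrations of substrates (10 uM D-luciferin, 10 uM ATP) in Tris acetate pH 7.5 buffer; luminescence output.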
# ELG1 genotox: inducers of genotoxicity in HEK293T ELG1-luciferase cells; HEK293T ELG1-luciferase reporter, luminescence, 16 h; Potency, µM (top dose mostly 46 µM), without a hit: at the highest dose activity change, positive = activation, usual class: activators; 1.3% of 330,000 active; AID 504466; note: % of control where 0% means no effect; nearly all actives have a fitted effect of over 60% in size
#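 Genotoxicity was scored as increased ELG1-luciferase reporter signal, measured by ONE-Glo luminescence (30 min, room temperature). Compound or vehicle exposure of the HEK293T reporter cells lasted 16 hr at 37°C.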
# SMN2 splice enh: SMN2 splice variant enhancement. 2.8% of 210,000 active. AID 1458. Potency, µM (doses to about 46.1 µM), for inactives: at the highest dose activity change, positive = activation, usual class: activators. HEK293 SMN2-luciferase splicing reporter, luminescence, 30-36 h; note: % of control where 0% means no effect; nearly all actives have a fitted effect of over 55% in size
#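 HEK293 cells carry an SMN2 […]–luciferase reporter in which exon 7 inclusion puts luciferase in frame. Cells were plated 10-12 h before compound addition, then incubated 30-36 h at 37C. ONE-Glo luminescence was read; sodium butyrate at 4.5 mM final served as control.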
# Rab9 prom act: Rab9 promoter activation. Huh7 Rab9 promoter-luciferase reporter, luminescence, 24 h. Potency, µM (highest dose often 9.22 µM), for inactives: at the top dose activation, negative = inhibition, actives largely listed as activators. 2.8% of 320,000 active. AID 485297; note: % of control where 0% means no effect; nearly all actives have a fitted effect of over 60% in size
#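 Luminescence from Amplite-detected luciferase (10 minutes, ambient) reports Rab9 promoter activation. Before that, stable Rab9-luciferase Huh7 cells (1500/well, reduced-serum OP-MEM I plus 10% FBS) were exposed to compound for 24 hours at 37C.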
# NPC1 promoter act: activates the NPC1 promoter | Huh7 NPC1 promoter luciferase reporter, 24 h | Potency, µM (doses to about 9.22 µM), without a hit: at the top dose activation, usual class: activators | 2.4% of 320,000 active; note: % of control where 0% means no effect; nearly all actives have a fitted effect of over 60% in size
#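 Luminescence read-out of NPC1 promoter-driven luciferase in stably transfected Huh7 cells; compounds delivered in DMSO and left 24 h at 37C, 5% CO2, qHTS titration format.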
# Luc counter: Kinase-Glo luciferase inhibition (counter-screen) | Q27757 | Kinase-Glo luciferase, ATP luminescence, 8 min | Potency, µM (highest dose often 38.3 µM), for inactives: top-dose activity change, negative = inhibition, hits mostly inhibitors | 0.28% of 200,000 active; note: % is set by controls: 0 for no effect and ±100 for the full control effect; nearly all actives have a fitted effect of over 60% in size
#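 Recombinant Kinase-Glo luciferase, 10 uM ATP (linear range), luciferin; imidazole pH 7.2 / KCl / MgCl2 / Tween / BSA buffer; 8 min RT; luminescence.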
# * marks the source's active call; other numbers are inactive results; ? = inconclusive; . = no result shown. Calls come from the whole dose curve; as a rule, active = well fitted curve in the direction sought with a large enough effect; inconclusive = small, poorly fitted or top-dose-only effect, or another doubt; inactive = no such curve, though single readings can be large; an effect the other way counts as inactive or inconclusive. Potency is the fitted concentration of half-maximal effect.
SMILES,FLuc counter,ELG1 genotox,SMN2 splice enh,Rab9 prom act,NPC1 promoter act,Luc counter
Cc1cccc(NC(=O)c2cnn3ccccc23)c1C,?,15%,.,?,?,.
CCc1cnc2c(c1SCC(=O)c1ccc(OC)cc1)c(=O)n(C)c(=O)n2C,4%,.,.,.,.,.
CCOc1ccc(NC(=O)c2sc3ccccc3c2Cl)cc1,0%,.,-6%,.,.,.
Cc1ccc(Cn2cnc3nc4c(cc3c2=O)CC(C)CC4)cc1 (configuration not stated),12µM*,.,.,.,.,.
O=C(NNC(=O)c1ccc2c(=O)n3c(nc2c1)CCC3)c1cccc(Cl)c1,-5%,1%,.,-8%,-3%,.
O=C(Nc1ccc(N2CCCC2)cc1)c1ccc(Br)cc1,?,10%,.,24%,18%,.
CCN(CC)S(=O)(=O)c1ccc(Nc2ccc(-c3ccc4c(c3)OCCO4)nn2)cc1,11µM*,8%,-14%,18%,-6%,-4%
COc1ccc(C(=S)Nc2ccc(C)cc2)cc1,2.4µM*,29%,18µM*,2.8µM*,2µM*,-2%
C=CCc1c(C)nc2c(-c3ccccc3)cnn2c1N1CCOCC1,2.4µM*,10µM*,.,1.6µM*,2.8µM*,.
COc1cccc2c(=O)c(C(=O)NCc3cccs3)c[nH]c12,9.5µM*,?,?,3.5µM*,?,-3%
COc1ccc(C(=O)CN2C(=O)c3ccccc3C2=O)c(OC)c1,15µM*,?,.,?,24%,.
CCOc1ccccc1C1N=C(N)Nc2nc3ccccc3n21 (configuration not stated),-2%,.,13%,.,.,.
Cc1ccc(CN(C(=O)COc2ccc(C(C)(C)C)cc2)C2CCS(=O)(=O)C2)o1 (configuration not stated),-10%,.,-31%,.,.,.
O=C(/C=C\c1ccco1)NC(=S)Nc1ccccc1O,?,7%,.,3.2µM*,?,.
COC(=O)c1ccc2c(c1)N(CC(=O)Nc1ccc(C)cc1Cl)C(=O)c1ccccc1S2,1%,.,.,.,.,.
CCCN(C(=O)CSc1n[nH]c(-c2ccc(OC)cc2)n1)c1c(N)n(Cc2ccccc2)c(=O)[nH]c1=O,11µM*,3%,.,-4%,-2%,.
c1ccc(-c2noc(-c3ccc4ccccc4c3)n2)nc1,0.067µM*,?,0.5µM*,-22%,-25%,10µM*
COc1ccc(CC(=O)Nc2cc(C)on2)cc1,-6%,0%,12%,1%,-5%,1%
COc1cc(NC(=O)CSc2nc(-c3ccco3)cc(C(F)(F)F)n2)cc(OC)c1OC,0%,.,-8%,.,.,.
COc1ccc(Br)cc1CNC(=O)Cn1nc(C)n2c(cc3cc(F)ccc32)c1=O,4%,.,4%,.,.,.
O=C1/C(=C/N(C(=O)c2ccco2)c2ccc(Br)cc2)Sc2ccccc21,0.34µM*,12µM*,.,?,?,-20%
CC(C)OC(=O)n1c(=S)oc2ccccc21,-8%,10%,-29%,0%,12%,-2%
CCOC(=O)c1[nH]c2c(c1Cc1ccccc1)C(=O)CC(c1ccc(OC)cc1)C2 (configuration not stated),1%,.,-9%,.,.,.
CC1CCN(C(=O)COC(=O)c2n[nH]c3ccccc23)CC1,?,?,?,3.2µM*,3.5µM*,0%
Clc1ccccc1CNc1ncnc2c1c(-c1ccccc1)cn2-c1ccccc1,-2%,.,.,.,.,.
Cc1ccc2c(cnn2C(=O)CCC(=O)N2CCCCC2)c1,12µM*,-14%,.,1%,-1%,.
COc1ccc(C(=O)Nc2ccc(O)cc2C(=O)O)cc1,11µM*,-2%,-6%,3%,-4%,2%
Cc1cc(C)n2nc(-c3ccccc3)cc2n1,7.6µM*,?,.,3.2µM*,?,-12%
